# Screens (PubChem BioAssay)
# Compounds with a hit are over-represented: about 2.1% of the library has one in this group of screens.
# PGC1a acetyl inh: inhibitors of PGC1a acetylation signal, primary screen, cell-based, U2OS, AlphaScreen, inhibitor mode; AlphaScreen anti-acetyl-lysine; with virally co-expressed GCN5 acetyltransferase; inhibition, % at 15.6 µM; hit rate 0.17% among 350,000;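 active means every replicate shows inhibition of at least 40%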;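 further: 0% = neutral control wells and 100% = positive control wells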
# Env fusion inh: inhibitors of HIV-1 Env-driven cell-cell fusion, primary screen, HeLa-JRFL effector, CEM21 target cells, luciferase; inhibition, % at 12.3 µM; hit rate 1.1% among 360,000; AID 651610, 2012;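 active means mean replicate inhibition score of at least 50 and every replicate individually at or above 50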;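 further: 0% = plate neutral controls and 100% = maraviroc near 300 nM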
# INS-1E GSIS act: GLuc luminescence reporter in INS-1E cells, primary screen for activators of glucose-dependent secretion of insulin. INS-1E GLuc reporter insulin secretion, 2-3 h. activation, % at 16.6 µM. hit rate 0.61% among 370,000. AID 743287, 2014;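 active means lowest replicate activation of at least 40%, so every replicate reaches that level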;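 further: 0% = median of neutral control wells and 100% = median of IBMX positive control wells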
# MLL AF4-AF9 inh: inhibitors of AF4 peptide binding to AF9, primary screen, biochemical, AlphaScreen, biotin-AF4 peptide, FLAG-AF9, single point; hit rate 0.47% among 350,000; Protein AF-9 (Homo sapiens), P42568; AID 651704, 2012; inhibition, % at 10 µM;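 active means every replicate reaching a set inhibition limit, whatever the replicate mean, cut at about 25% in these data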;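 further: 0% = plate neutral control median and 100% = total signal loss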
# Target sequence (P42568 whole entry, looked up): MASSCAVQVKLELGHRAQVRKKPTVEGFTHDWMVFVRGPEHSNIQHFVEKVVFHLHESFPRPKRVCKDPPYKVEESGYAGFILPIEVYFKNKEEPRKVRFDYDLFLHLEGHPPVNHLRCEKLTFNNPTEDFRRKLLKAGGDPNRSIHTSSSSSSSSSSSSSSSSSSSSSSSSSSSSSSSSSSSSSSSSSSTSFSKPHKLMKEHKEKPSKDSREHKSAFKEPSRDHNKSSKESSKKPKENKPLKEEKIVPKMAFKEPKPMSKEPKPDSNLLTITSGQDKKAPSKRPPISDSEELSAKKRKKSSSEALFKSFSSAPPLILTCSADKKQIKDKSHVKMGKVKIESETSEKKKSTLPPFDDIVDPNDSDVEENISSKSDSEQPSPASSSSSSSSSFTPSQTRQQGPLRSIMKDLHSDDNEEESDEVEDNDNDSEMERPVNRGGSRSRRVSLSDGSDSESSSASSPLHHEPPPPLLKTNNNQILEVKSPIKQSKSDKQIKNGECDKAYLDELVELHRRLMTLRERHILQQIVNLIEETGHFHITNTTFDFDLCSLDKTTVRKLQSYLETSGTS
# NSD2 HMT inh: NSD2 histone methyltransferase inhibitors, primary screen, biochemical, AlphaScreen, single concentration, set 2; NSD2 peptide methylation, 120 min; AID 743445, 2014; hit rate 0.54% among 310,000; inhibition, % at 12.5 µM; Histone-lysine N-methyltransferase NSD2 (Homo sapiens), O96028; in the data active means inhibition above about 50%
# AlphaScreen intf: AlphaScreen signal interference counter-screen, dose response, artefact control, biochemical, cherry-picked samples, luminescence. shares compounds with MLL AF4-AF9 inh. AC50, µM (titrated, usually from 12 µM), for the others: at the top dose activity change, negative = inhibition. hit rate 45% among 530; cut-off not given, nearly all actives have AC50 up to about 14 µM
# The depositor's hits bear a star; u = inconclusive; x = no result given; ! = not confirmed by another sample; [ ] = remark or other dose.
SMILES,PGC1a acetyl inh,Env fusion inh,INS-1E GSIS act,MLL AF4-AF9 inh,NSD2 HMT inh,AlphaScreen intf
Cc1ccc(CNC(=O)CSc2nnc3n2CCCCC3)cc1,7,x,0,2,12,x
CCCn1c(O)c(N=NC(=O)CNC(=O)c2cccnc2)c2ccccc21,-27,8,10,2,3,x
CN1CCN(C(c2ccccn2)c2cc(Cl)c3cccnc3c2O)CC1 (centres undefined),x,25,-8,39*,22,-7%
CCN(CC)c1ccc(CNc2nc3ccccc3n2CCN2CCCCC2)cc1,-11,8,-25,44*,28,-28%
C[C@H](CO)N1C[C@H](C)[C@@H](CN(C)C(=O)[C@H](C)c2ccccc2)OCc2ccccc2-c2c(n(C)c3ccccc23)C1=O,x,x,-21,10,x,x
COc1ccc(CCC(C)NC(=O)CCc2ccccc2)c(OC)c1 (centres undefined),-15,3,-21,-2,-2,x
CN(C)c1ccc(NC(=S)c2ccccn2)cc1,7,27,-18,49*,25,-25%
C[C@@H]1CN([C@H](C)CO)S(=O)(=O)c2ccc(C#CCN(C)C)cc2O[C@H]1CN(C)S(C)(=O)=O,-2,-13[16.7 µM],1,-7,x,x
COc1ccccc1C(CCNCc1ccc(N(C)C)cc1)c1ccc(OC(C)C)cc1 (centres undefined),-11,55*,-34,74*,32,2.9µM*
COc1ccc(C(=O)C(CN2CCOCC2)c2ccccc2)cc1 (centres undefined),32,x,-12,15,x,x
CCCNC(=O)N(C)C[C@H]1Oc2cc(-c3ccc(C)cc3)ccc2S(=O)(=O)N([C@@H](C)CO)C[C@@H]1C,x,-15[16.7 µM],-13,-1,x,x
COc1ccc(N2CCN(CCCNC(=O)C(=O)c3c(C)n(C)c4ccccc34)CC2)cc1,6,-3,-1,37*,11,-20%
C[C@@H]1CN([C@@H](C)CO)C(=O)c2cc(NC(=O)Nc3ccc(C(F)(F)F)cc3)ccc2O[C@@H](C)CCCCO[C@H]1CN(C)Cc1ccc2c(c1)OCO2,-8,10[16.7 µM],-3,4,x,x
O=[N+]([O-])c1cc(CN2CCCC2)ccc1Sc1ccc(Cl)cc1,-13,1,-6,34*,x,-32%
Fc1ccc([C@@H]2CCNC[C@H]2COc2ccc3c(c2)OCO3)cc1,-17,-30,x,34*,x,-28%
NC(=NCCCCCCN=C(N)/N=C(\N)Nc1ccc(Cl)cc1)/N=C(\N)Nc1ccc(Cl)cc1,-6,2,9,53*!,x,-9%
CCOC(=O)[C@]12CCCC=C1N(CCC1=CCCCC1)C(=O)[C@H](CC(=O)NCCC(C)C)C2,x,38,-4,-6,x,x
O=c1c2ccccc2nc(/C=C/c2cccnc2)n1Cc1ccccc1,x,-39,-2,39*,-2,-20%
Cc1ccc(C2(C)CC(C)(C)N(C(=O)CSc3nnc(C)s3)c3ccccc32)cc1 (centres undefined),1,26,-35,x,28,x
Cn1cnc(S(=O)(=O)Nc2ccccc2N2CCOCC2)c1,-9,3,20,-1,0,x
Cc1[nH]c2ccccc2c1N=Nc1cc(C(=O)O)cc(C(=O)O)c1,-2,3,-1,1,8,x
COC(=O)c1c(F)c(F)c(N2CCOCC2)c(F)c1F,7,x,1,x,-2,x
Oc1c(C(c2ccc(Cl)cc2)N2CCCC2)cc(Cl)c2cccnc12 (centres undefined),x,-21,10,56*,9,-44%
CC(C)(c1ccccc1)c1ccc(OCC(O)CNC2CCN(Cc3ccccc3)CC2)cc1 (centres undefined),-3,27,666*,31*,-2,-29%
COc1cccc(CNc2ccc3[nH]c(=O)[nH]c3c2)c1OCc1ccccc1F,-2,22,11,41*,41,-20%
SMILES,PGC1a acetyl inh,Env fusion inh,INS-1E GSIS act,MLL AF4-AF9 inh,NSD2 HMT inh,AlphaScreen intf
CN1CCN(C(c2ccc(C(F)(F)F)cc2)c2ccc3cccnc3c2O)CC1 (centres undefined),x,17,-40,85*,11,2.4µM*
CCN(CC)CCC(c1ccc(N(C)C)cc1)c1c(OC)cc(OC)c2c(-c3ccccc3)cc(=O)oc12 (centres undefined),3,-2,x,51*,x,4.8µM*
Cc1ccc2c(c1)C1CN(C)CCC1N2Sc1ccccc1[N+](=O)[O-] (centres undefined),-14,21,-70,35*,40,9.3µM*
O=C(C[C@H]1C[C@H]2c3cc(NC(=O)c4cccnc4)ccc3O[C@H]2[C@H](CO)O1)NCc1cc(F)ccc1F,1,10[16.7 µM],9,2,x,x
CCOc1ccc(NCc2cccn2-c2nnc(N3CCC(C(=O)NCCCN4C(C)CCCC4C)CC3)s2)cc1 (centres undefined),-10,5,15,51*,23,11µM*
CC1C/C(=C/c2cccs2)C(=O)/C(=C/c2cccs2)C1 (centres undefined),x,x,-26,u,31,-20%
CN(C)c1ccc(CNCCC(Cc2ccccc2)c2ccco2)cc1 (centres undefined),5,31,-12,49*,57*,10µM*
COC(=O)C1=C[C@@H](C(=O)OC)[C@@H]2C3=C(C(=O)C2(C)C)[C@H](c2ccccc2)[C@@H]2C(=O)N(C)C(=O)[C@@H]2[C@@H]3C1,x,1,2,u,x,16%
CCC(=O)NC(c1ccc(N(C)C)cc1)c1c(O)ccc2ccccc12 (centres undefined),-7,6,-10,24,12,-17%
N#Cc1ccc(-c2ccc3c(c2)[C@H]2[C@H](CCN2C(=O)C2CCCCC2)[C@H](CO)N3)cc1,-4,x,7,1,x,x
COc1cc(C2CC(=O)Oc3c(C(CCN4CCOCC4)c4ccc(N(C)C)cc4)c(OC)cc(OC)c32)cc(OC)c1OC (centres undefined),1,4,-17,40*,x,11µM*
COc1ccc(OCC(=O)Nc2ccccc2O)cc1,-39,x,x,x,26,x
CCOC(=O)[C@]12CCCC=C1N(Cc1ccccc1)C(=O)[C@H](CC(=O)NCCCCc1ccccc1)C2,x,-241,-34,1,x,x
O=C(C[C@H]1CC[C@@H]2[C@H](COC[C@@H](O)CN2S(=O)(=O)c2ccc(F)cc2)O1)NCC1CCCCC1,-5,-7[16.7 µM],17,34*,x,-19%
O=C1c2cccnc2C(=O)N1Cc1ccc(S(=O)(=O)N2CCOc3ccc(Cl)cc32)cc1,-3,x,x,x,5,x
COc1ccc(NC(=O)N2C[C@H](O)COC[C@H]3O[C@H](CC(=O)NC4Cc5ccccc5C4)CC[C@@H]32)cc1,4,x,7,-1,x,x
CC(C)(C)OC(=O)N1CCCN(C(c2ccnc3ccccc23)c2nnnn2-c2ccc3c(c2)OCCO3)CC1 (centres undefined),x,1,10,36*,x,-22%
CC(C)NC(=O)CC1OC(=O)c2ccccc21 (centres undefined),0,7,x,x,-1,x
COc1ccccc1N1CCN(/N=C/C=C\c2ccccc2[N+](=O)[O-])CC1,x,-8,-13,51*,20,-19%
CNC(=S)N1N=C(c2ccc(C)cc2)CC1c1ccc(N(C)C)cc1 (centres undefined),-4,-5,x,31*,-2,-27%
O=C(CNCc1cccs1)Nc1ccc(N2CCCCCC2)cc1,x,-4,12,42*,11,13µM*
CCOC(=O)C1CCCN(CC(=O)NC2=Nc3ccccc3N=C(C)C2c2ccccc2)C1 (centres undefined),-3,-59,x,x,-12,x
